Source: PubChem BioAssay (National Center for Advancing Translational Sciences (NCATS))
Rows were chosen to be rich in hits. Some 6.6% of all compounds tested hit in one or more screens of this group.
HT1080NT lethal = qHTS for induction of synthetic lethality in tumor cells producing 2HG: qHTS for the HT-1080-NT fibrosarcoma cell line. HT-1080-NT fibrosarcoma viability, CellTiter-Glo ATP luminescence, 48 h. Potency, µM (series often up to 46.1 µM), for inactives: top-dose activity, negative = less viability, usual class: cytotoxic. 1.6% of 360,000 active. AID 686970, 2013;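 also: NT is the 2HG producing partner of a matched IDH1 knockdown line; 0% = DMSO-treated cells and -100% = media-only wells without cells; nearly all actives have a fitted effect of over 55% in size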
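HT-1080-NT; 750 cells/well; 5% FBS RPMI; 48 h compound, 37 degrees C; CellTiter-Glo luminescence; curve fitting and curve-class assignment.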
HT1080 IDH1KD tx = qHTS for induction of synthetic lethality in tumor cells producing 2HG: qHTS for the HT-1080-IDH1KD cell line | HT-1080 IDH1 knockdown viability, ATP luminescence, 48 h | Potency, µM (titrated, usually from 46.1 µM), for the others: top-dose activity, negative = toxicity, hits mostly cytotoxic | 2% of 360,000 active;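 also: 0% = DMSO wells and -100% = cell-free medium wells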
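CellTiter-Glo luminescence after 48 h compound exposure at 37 degrees C of IDH1-knockdown HT-1080 cells in 5% FBS RPMI. %Activity scaled between DMSO wells and cell-free media wells, with curves fitted and assigned curve classes.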
KB-3-1 cytotox = qHTS assay for MDR1-selective chemotherapeutics: Primary screen using the parental adenocarcinoma cell KB-3-1 | KB-3-1 viability, CellTiter-Glo ATP luminescence, 72 h | Potency, µM (series often up to 46.1 µM), hits mostly cytotoxic | 1.4% of 400,000 active; also: % is scaled to controls: 0 for no effect and ±100 for the full control effect; nearly all actives have a fitted effect of over 60% in size
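Luminescent ATP read-out (CellTiter-Glo) measures survival of drug-naive KB-3-1 cells after 72 h compound exposure at 37 °C. Titration series was screened from lowest to highest concentration, with DMSO vehicle plates as background controls.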
TGFb SMAD3 inh = qHTS for Inhibitors of TGF-b | HepG2 CAGA-GFP TGF-b/SMAD3 reporter, GFP fluorescence, 18 h; TGF-beta stimulated, 500 pg/mL final | Potency, µM (titrated, usually from 46.1 µM), inactives show at the top dose activity, negative = inhibition, hits mostly inhibitors | 1.2% of 410,000 active | AID 588855, 2011; also: % is scaled to controls: 0 for no effect and ±100 for the full control effect; nearly all actives have a fitted effect of over 65% in size
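Inhibition was scored as loss of TGF-beta-induced (500 pg/mL final, 18 hours, 37 degrees C) GFP in HEPG2 cells carrying a CAGA-GFP reporter, in DMEM with 1% FBS. Well GFP was summed per cell; Activity was normalised to unstimulated and stimulated DMSO wells, then concentration-response fitting.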
HepG2 viability = qHTS for Inhibitors of TGF-b: Cytotox Counterscreen. HepG2 CAGA-GFP viability, ATP luminescence, 18 h. Potency, µM (doses to about 46.1 µM), for the others: top-dose activity change, negative = cytotoxicity, most hits filed as cytotoxic. 0.76% of 410,000 active
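HepG2 CAGA-GFP cells (1000/well, DMEM with 1% FBS) received compound, then TGF-beta at 500 pg/mL final, and were incubated 18 hours at 37 degrees C. Viability was read by CellTiter-Glo luminescence. Media-only wells were set as complete cell-killing and DMSO as no toxicity.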
KB-V1 cytotox = qHTS assay for MDR1-selective chemotherapeutics: Primary screen using the drug-selected MDR subline cells KB-V1 | KB-V1 MDR cells viability, CellTiter-Glo, 72 h | Potency, µM (titrated, usually from 46.1 µM), actives largely listed as cytotoxic | 3.4% of 400,000 active | AID 1347076, 2019; also: % is scaled to controls: 0 for no effect and ±100 for the full control effect; nearly all actives have a fitted effect of over 60% in size
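Potencies derive from concentration-effect curves fitted to normalized luminescence (CellTiter-Glo) of KB-V1 cells treated for 72 h at 37 degrees C in phenol-red-free DMEM containing 10% FBS.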
The depositor's hits bear a star; i = inactive; ? = inconclusive; nt = not tested or not shown; [ ] = remark or other dose. Calls follow the shape of the dose curve; as a rule, active = well fitted curve in the direction sought with a large enough effect; inconclusive = small, poorly fitted or top-dose-only effect, or another doubt; inactive = no such curve, though single readings can be large; an effect the other way counts as inactive or inconclusive. Potency is read from the fitted curve at half-maximal effect.

SMILES | HT1080NT lethal | HT1080 IDH1KD tx | KB-3-1 cytotox | TGFb SMAD3 inh | HepG2 viability | KB-V1 cytotox
O=S(=O)(Nc1nc2ccccc2nc1NCc1ccco1)c1ccc(Cl)cc1 | ? | ? | ? | ? | -23.9% | ?
COc1ccc(C)c2sc(N(CCCN(C)C)C(=O)CS(=O)(=O)c3ccc(F)cc3)nc12 | 18.4µM* | -24.0% | i | -26.4% | -31.0% | i
Cc1ccc(Cl)c(OCCCN(C)Cc2ccccc2)c1 | ? | -21.6% | i | -28.3% | -37.1% | i
Cc1ccc(S(=O)(=O)Nc2ccc(C(OC(=O)c3ccccc3[N+](=O)[O-])(C(F)(F)F)C(F)(F)F)cc2)cc1 | -13.4% | ? | ? | 10µM* | 10µM* | 3.66µM*
CCOC1=C2CN(S(=O)(=O)c3ccc(C)cc3)C(c3ccc(CC)cc3)CC2N(S(=O)(=O)c2ccc(C)cc2)C(c2ccc(CC)cc2)C1 (configuration not stated) | 16.9% | 9.4% | 1.03µM* | nt | nt | i
Cc1ccc(C2CN(C)C3(C(=O)Nc4ccccc43)C23COc2ccccc2C3=O)cc1 (configuration not stated) | -15.5% | -12.1% | ? | ? | -21.1% | 20.6µM*
CC(O)(c1cccc(F)c1)c1nc(-c2cccc(F)c2)cs1 (configuration not stated) | ? | ? | i | 7.94µM* | -50.0% | i
COc1ccc(N2CCN(c3nc4ccc(C)cc4n4nnnc34)CC2)cc1 | nt | nt | nt | 0.3% | 0.4% | nt
CCCCNC(=O)c1ccc(Cn2c(=S)[nH]c3c([nH]c4ccc(OC)cc43)c2=O)cc1 | ? | 18.4µM* | ? | ? | -60.4% | i
COc1ccc(-c2nc(C)c(CCNS(=O)(=O)c3cc(Cl)ccc3Cl)s2)cc1 | nt | nt | 14.6µM* | ? | -6.2% | 20.6µM*
COc1cccc(Cn2c(=S)[nH]c3ccc(N4CCOCC4)cc3c2=O)c1 | -22.7% | -22.0% | i | 16.4% | -12.0% | 3.66µM*
c1ccc(CNc2ncnc3sccc23)cc1 | ? | ? | i | -23.0% | -38.1% | i
CC(C)CN1CCC(=O)N(C(CSc2ccc(Br)cc2)Cc2ccccc2)CC1 (configuration not stated) | nt | nt | nt | -10.5% | 6.1% | nt
O=C(Nc1ccc(F)cc1)c1ccc(CN2CCc3ccccc3C2)cc1 | 0.3% | -6.4% | ? | -23.8% | -28.1% | 5.8µM*
Cn1cc(C2CC(c3ccccc3)=NN2C(=O)c2ccccc2)c2ccccc21 (configuration not stated) | -26.8% | ? | ? | 3.4% | -43.7% | 20.6µM*
COc1ccc(N2CCN(C(=O)CN3C(=O)COc4ccc(S(=O)(=O)N5CCC(C)CC5)cc43)CC2)cc1 | nt | nt | i | -3.6% | -8.8% | ?
CCCc1cc(N2CCCC(C(=O)Nc3ccc(OC)cc3OC)C2)n2ncnc2n1 (configuration not stated) | 2.9% | -4.2% | ? | -5.2% | 0.4% | 3.66µM*
COC(=O)Nc1ccc(S(=O)(=O)N2c3ccccc3CCC2C)cc1 (configuration not stated) | 2.82µM* | ? | 7.31µM* | ? | -15.7% | 4.11µM*
CCOC(=S)SCC(=O)Nc1nccs1 | -15.3% | ? | i | -33.5% | -31.3% | i
COc1ccc(-c2noc(CSc3nnc(-c4ccc(Cl)cc4)n3C)n2)cc1OC | nt | nt | i | ? | -43.8% | i
COc1ccc(CCC(=O)Nc2ccc(C)c([N+](=O)[O-])c2)cc1 | 12.2% | 15.8% | i | -24.3% | -17.7% | 20.6µM*
COc1ccccc1/C=C/C(=O)c1cc(Br)ccc1OC(=O)c1ccco1 | 18.4µM* | 20.6µM* | ? | ? | -88.4% | ?
CCC(C)NC(=O)CSc1nnc(-c2ccc(C)cc2)c(-c2ccc(C)cc2)n1 (configuration not stated) | nt | nt | i | -7.7% | 1.6% | i
O=C(CC[C@H]1O[C@@H](n2ccc(=O)[nH]c2=O)[C@H](O)[C@@H]1O)N[C@H](Cc1ccccc1)C(=O)NCC1CCCO1 (some centres not stated) | -0.1% | 12.3% | i | -9.8% | -17.3% | i
NC(CCc1ccccc1)c1csc(NC(=O)Nc2cccc(C(F)(F)F)c2)n1 (configuration not stated) | 16.4µM* | 20.6µM* | ? | ? | 11.2µM* | ?
SMILES | HT1080NT lethal | HT1080 IDH1KD tx | KB-3-1 cytotox | TGFb SMAD3 inh | HepG2 viability | KB-V1 cytotox
O=Cc1cc2ccccc2nc1SCCCF | 16.4µM* | 7.31µM* | ? | -13.4% | -0.8% | i
COc1ccc(C(=O)Nc2nnc(-c3cccs3)s2)cc1 | -25.9% | ? | 5.17µM* | -4.4% | -22.6% | ?
N#Cc1nc(Nc2cc(F)cc(F)c2)c2ncn(CC(F)F)c2n1 | nt | nt | i | -7.5% | -28.3% | i
O=C(CS(=O)c1ccc(C(F)(F)F)cc1[N+](=O)[O-])Oc1ccc(Cl)cc1 (configuration not stated) | ? | ? | ? | ? | -95.4% | i
CCN(CC)CCCNC1=C(Cl)C(=O)c2ccccc2C1=O | ? | 20.6µM* | i | 4.47µM* | 3.16µM* | ?
CC(C)c1cc(Cn2c3ccccc3c(=O)n2C(C)Cn2cc(CCc3ccccc3)nn2)on1 (configuration not stated) | 11.7% | 9.5% | i | nt | nt | ?
Cc1ccc(NS(=O)(=O)c2ccc(Cl)c(NC(=S)NC(=O)C3CCCCC3)c2)cc1Cl | ? | ? | i | ? | 11.2µM* | i
CCCc1cc(NCCCn2ccnc2)n2nc(C)c(-c3ccccc3)c2n1 | ? | 13µM* | i | -12.2% | -20.2% | ?
Cc1ccc(NC(=O)CSCc2c(C)noc2C)cc1C | 3.2% | -8.9% | i | 3.9% | -20.9% | i
CCOC(=O)c1nnc(-c2ccccc2)nc1Sc1c(Cl)cccc1Cl | ? | 20.6µM* | i | 10µM* | -115.3% | i
CC(=O)C1CCC2C3CCC4=CC(=O)CCC4(C)C3(F)C(O)CC12C (configuration not stated) | 10.9% | ? | ? | -0.4% | -2.1% | 5.17µM*
COc1ccc(-c2cn3cccnc3n2)cc1NC(=O)c1ccccc1C(F)(F)F | nt | nt | nt | -5.1% | -19.2% | nt
Cc1onc(-c2ccccc2)c1C(=O)Nc1nnc(C(C)C)s1 | 24.5% | 17.7% | i | -0.5% | -1.5% | i
O=C(c1ccco1)N1CCN(C(=O)c2ccco2)CC1 | 23.2% | 2.1% | i | 7.3% | -1.7% | i
CC(NC(c1ccccc1)c1ccccc1)C(=O)N1CCCc2ccccc21 (configuration not stated) | -17.4% | -16.4% | 18.4µM* | ? | -8.2% | 13µM*
CCOC(=O)c1nnc(-c2ccc(C)cc2)nc1Oc1ccccc1Cl | 23.1µM* | 23.1µM* | i | ? | -16.9% | i
COc1ccc(N2CCN(C(=O)CCc3c(C)nc4c(-c5ccccc5)c(C)nn4c3C)CC2)cc1 | nt | nt | i | ? | -14.2% | ?
CCOC(=O)N1CCN(C(=O)c2ccc(S(=O)(=O)Nc3ccc(C)cc3)cc2)CC1 | -0.2% | -13.6% | 7.31µM* | -17.0% | -1.7% | 10.3µM*
